TDP1 block – qHTS Assay for Inhibitors of Tyrosyl-DNA Phosphodiesterase (TDP1); Tyrosyl-DNA phosphodiesterase 1 (Homo sapiens), Q9NUW8; recombinant TDP1, AlphaScreen DNA substrate cleavage; Potency, µM (doses to about 130 µM), most hits filed as inhibitors; hit rate 0.28% among 350,000; AID 485290, 2010; further: nearly all actives have a fitted effect of over 40% in size
Target sequence (Q9NUW8 whole entry, looked up): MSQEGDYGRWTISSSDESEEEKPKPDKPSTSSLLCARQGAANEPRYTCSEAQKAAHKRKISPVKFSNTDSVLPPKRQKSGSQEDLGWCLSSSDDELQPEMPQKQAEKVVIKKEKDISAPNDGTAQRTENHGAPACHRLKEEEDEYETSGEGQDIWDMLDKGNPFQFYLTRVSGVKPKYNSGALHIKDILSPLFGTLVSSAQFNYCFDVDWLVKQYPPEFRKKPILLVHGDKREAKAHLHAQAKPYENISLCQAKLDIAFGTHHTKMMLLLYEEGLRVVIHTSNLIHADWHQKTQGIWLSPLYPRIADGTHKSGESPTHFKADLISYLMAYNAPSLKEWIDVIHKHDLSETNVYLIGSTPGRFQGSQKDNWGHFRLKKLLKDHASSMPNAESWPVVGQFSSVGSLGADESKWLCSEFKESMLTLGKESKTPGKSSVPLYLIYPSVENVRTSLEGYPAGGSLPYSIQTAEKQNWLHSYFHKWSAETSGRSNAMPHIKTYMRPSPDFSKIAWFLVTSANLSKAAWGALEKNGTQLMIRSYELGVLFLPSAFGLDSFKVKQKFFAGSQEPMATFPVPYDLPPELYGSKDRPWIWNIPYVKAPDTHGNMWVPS
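Tdp1 1 nM final; 15 min RT w/ cpd; substrate 15 nM, 5 min; beads 10 ug/ml, 10 min; AlphaScreen read. Neg ctrl: no enzyme.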
IL1B secr inh – qHTS for Inhibitors of Inflammasome Signaling: IL-1-beta AlphaLISA Primary Screen | AID 743279, 2014 | THP-1 LPS/ATP IL-1B secretion, AlphaLISA, 16 h; hits give low values | hit rate 4.7% among 360,000 | activity change, % at 57.5 µM; in the data active means activity change below about -50%; inconclusive means mostly about -30% to -49%
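THP-1 cells pretreated 1 hr with compounds (up to 57.5 uM final), then stimulated with LPS (250 ng/mL final) plus ATP (1.25 mM final); secreted IL-1B measured by AlphaLISA after 16 hr, decreased signal indicating inhibition.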
TDP1 cell CPT – qHTS for Inhibitors of human tyrosyl-DNA phosphodiesterase 1 (TDP1): qHTS in cells in presence of CPT | chicken DT40 Tdp1-/-;hTDP1 cells + 20 nM CPT, ATP luminescence, 48 h | Potency, µM (titrated, usually from 46.2 µM), most hits filed as inhibitors | hit rate 12% among 420,000 | AID 686979, 2013; further: nearly all actives have a fitted effect of over 55% in size
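Chicken DT40 Tdp1-/- cells complemented with human TDP1, 400 cells/well, exposed to compounds plus 20 nM camptothecin for at least 48 h at 37 C; viability read as ATP content by CellTiter-Glo luminescence.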
TDP1 cell noCPT – qHTS for Inhibitors of human tyrosyl-DNA phosphodiesterase 1 (TDP1): qHTS in cells in absence of CPT | AID 686978, 2013 | DT40 Tdp1-/- hTDP1 cells, no CPT, ATP luminescence, 48 h | hit rate 15% among 420,000 | Potency, µM (top dose mostly 46.2 µM), actives largely listed as inhibitors; further: nearly all actives have a fitted effect of over 55% in size
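Cells were dispensed at 400 per well, compounds added by pin tool, plates incubated ≥48 hr at 37 °C, then CellTiter-Glo added for 30 min at room temperature before luminescence reading. Line: DT40 Tdp1-/- complemented with hTDP1; camptothecin omitted.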
HepG2 viability – qHTS for Inhibitors of TGF-b: Cytotox Counterscreen. hit rate 0.76% among 410,000. HepG2 CAGA-GFP viability, ATP luminescence, 18 h. Potency, µM (titrated, usually from 46.1 µM), actives largely listed as cytotoxic
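CellTiter-Glo luminescence gave cytotoxicity after 18 hours at 37 degrees C. The cells were HepG2 CAGA-GFP in 1% FBS DMEM, stimulated with 500 pg/mL TGF-beta after compound addition. %Activity was normalised to no-cell wells (complete cell-killing) and DMSO (no toxicity), and curves were fitted and classified.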
TGFb SMAD3 inh – qHTS for Inhibitors of TGF-b | HepG2 CAGA-GFP TGF-b/SMAD3 reporter, GFP fluorescence, 18 h; TGF-beta stimulated, 500 pg/mL final | Potency, µM (top dose mostly 46.1 µM), usual class: inhibitors | hit rate 1.2% among 410,000 | AID 588855, 2011; further: nearly all actives have a fitted effect of over 65% in size
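Read-out: total well GFP (ex488/em500-530) summed from mean per-cell fluorescence. Cells: HEPG2 CAGA-GFP, 1% FBS DMEM, 18 h at 37 degrees C with 500 pg/mL final TGF-beta. Unstimulated wells served as the full-inhibition control; stimulated DMSO wells = 0%.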
Hits are given with their value; – = inactive; ? = inconclusive; · = no result shown; ! = not confirmed by another sample; [ ] = another dose, or the depositor's remark. Shown are actives, neighbours in structure and some others; about 19% of the full set was active somewhere. Unless noted, the call rests on the fitted dose curve; in most records, active means well fitted curve in the direction sought with a large enough effect; inconclusive means small, poorly fitted or top-dose-only effect, or another doubt; inactive means no such curve, though single readings can be large; an effect the other way counts as inactive or inconclusive.

SMILES | TDP1 block | IL1B secr inh | TDP1 cell CPT | TDP1 cell noCPT | HepG2 viability | TGFb SMAD3 inh
COC(=O)C1CCN(C(=O)Nc2ccccc2)CC1 | – | -105 | – | – | – | –
COc1ccc(-n2ncc(Cl)c(Cl)c2=O)cc1 | – | -106.6 | 4.11µM | 2.91µM | – | ?
CC(C)COCC(CN(Cc1ccccc1)c1ccccc1)N1CCCC1 (stereo unspecified) | – | -82.6 | 10µM! | 25.9µM | – | –
CN(C)CCCn1c2c3ccccc3ccc2c2oc(=O)c3ccccc3c21 | · | -100 | 2.6µM | 4.6µM | 10µM! | 8.9µM
CC(C)C(=O)Nc1cc(C(F)(F)F)ccc1N1CCOCC1 | – | – | – | – | – | –
CCCCCCn1c(O)c(/C=C2\C=NN=C2c2ccccc2)sc1=S | – | -87 | ? | 23µM | – | ?
Cc1c(CCC(=O)O)c(=O)oc2cc3occ(-c4ccc(Br)cc4)c3cc12 | · | – | – | – | – | –
Cc1cccc(-n2c(SCc3nc(-c4ccccc4C)no3)nnc2-c2ccccc2)c1 | – | · | – | ? | – | –
CN(C)S(=O)(=O)c1ccc(NC(=O)CSc2nc3ccccc3n2-c2ccccc2)cc1 | – | – | ? | 21µM | – | –
Cc1ccc(C)c(Cn2c(=O)n(CCCC(=O)NCc3ccc4c(c3)OCO4)c(=O)c3sccc32)c1 | – | · | ? | 14.6µM | – | –
N#Cc1cnn(-c2ccccc2)c1NC(=O)c1ccccc1F | – | – | – | – | – | –
COc1ccc(N2CCN(CC(=O)NC(C)c3ccccc3)CC2)cc1 (stereo unspecified) | · | – | – | – | – | –
COc1cc(-c2coc3c(C(=O)NCc4cccc(Cl)c4)cccc23)ccc1O | · | -55 | ? | 18µM | – | ?
Cc1ccc2c(c1)c1c(c(=O)n(-c3cccc(Cl)c3)c(=O)n1CC(=O)NCC1CCCO1)n2C (stereo unspecified) | – | · | – | – | – | –
COC(=O)c1c(NC(=O)COc2ccc(C(C)C)cc2)sc2c1CCCC2 | –[12.3 µM] | · | ? | 23µM | – | –
Cc1cccc(NC(=O)Nc2nnc(N(C)C3CCCCC3)s2)c1C | – | · | – | ? | – | –
Cc1ccc(NC(NC(=O)c2cccs2)C(Cl)(Cl)Cl)cc1C (stereo unspecified) | – | ? | ? | 18.4µM | – | ?
COC(=O)c1sccc1S(=O)(=O)N1CCN(c2ccccc2)CC1 | – | · | – | – | – | –
COC(C[C@@H]1O[C@@H]1C(=O)COCc1ccccc1)OC | – | – | 18.4µM | ? | – | –
O=C1C2C3C=CC(CC3)C2C(=O)N1c1nccs1 (stereo unspecified) | 10µM | – | – | – | – | –
N/C(=N\OS(=O)(=O)c1ccccc1)c1ccccn1 | – | – | ? | ? | – | ?
Cc1ccc(NC(=O)CN2C(=O)COc3ccc(S(=O)(=O)N4CCCC4)cc32)cc1C | – | -52 | – | ? | – | –
O=C(CC1C(=O)NCCN1Cc1ccc(-c2ccccc2)cc1)NCc1ccccc1 (stereo unspecified) | – | -56.9 | ? | ? | – | ?
CCOc1ccc(C2N3CC4(C(C)C)CN2CC(C(C)C)(C3)C4=O)cc1OC (stereo unspecified) | – | · | ? | ? | – | –
OC1(Cc2ccccc2)CCNCC1 | – | · | – | – | – | –
SMILES | TDP1 block | IL1B secr inh | TDP1 cell CPT | TDP1 cell noCPT | HepG2 viability | TGFb SMAD3 inh
CCOC(=O)[C@]12CCC=C1N(Cc1cccc3ccccc13)C(=O)[C@H](CC(=O)NCCCN1CCCC1=O)C2 | · | – | ? | ? | · | ·
O=C1C(=O)c2ccccc2C(O)=C1C1CCC(c2ccc(Cl)cc2)CC1 (stereo unspecified) | – | – | ? | 2.31µM! | – | –
CC1=C(C)CS(=O)N(S(=O)(=O)c2ccc(Cl)cc2)C1 (stereo unspecified) | – | -93 | 3.7µM | 2.3µM | – | ?
N#CCCn1c(=O)c(-c2ccc(F)cc2)nc2cnc(OCc3ccccc3)nc21 | · | · | – | – | · | ·
O=C(N/N=C/c1ccc(F)cc1)c1cccc(NC(=O)c2ccccc2Cl)c1 | – | – | ? | ? | – | –
Cc1ccc(-c2nc(-c3cc4c([nH]c3=O)CC(C)(C)CC4=O)sc2C)cc1 | – | · | ? | ? | – | –
O=C(/C(N=Nc1cccc(C(F)(F)F)c1)=C(/O)c1cccs1)C(F)(F)F | – | -62 | ? | 21µM | – | 13µM
CCOc1ccc(-n2c(SCc3nc(-c4ccc(OC)cc4)no3)nnc2-c2ccncc2)cc1 | – | · | ? | ? | – | ?
COc1ccc(C(=O)CCC(=O)N2CCN(c3ccccc3)CC2)cc1 | · | – | 16.4µM | ? | – | –
CCc1ccc(CNC(=O)c2cnc3sc4cc(OC)ccc4n3c2=O)cc1 | – | · | – | – | – | –
COCC(=O)Nc1cc(C(=O)NC2CCc3ccccc32)c2c(c1)nc(-c1ccncc1)n2C (stereo unspecified) | · | · | –[9.04 µM] | ? | · | ·
CCCNC(=O)CSc1nc2ccccc2c(=O)n1CCC | – | – | – | – | – | –
Cc1ccc(S(=O)(=O)N2CCOCC2)cc1NC(=O)c1cc2c(s1)CCC2 | – | ? | ? | 16µM | – | –
CN(Cc1ccco1)c1ncncc1-c1cccc(C#N)c1 | · | · | – | – | · | ·
CCn1c(SCc2ccc(F)cc2Cl)nc(=O)c2c(C(=O)OC)cc(C3CC3)nc21 | – | · | 16µM | 18µM | – | ?
N#Cc1ccc(C(=O)Nc2nnc(-c3cccs3)o2)cc1 | · | – | 5.2µM | 7.3µM | – | –
Cc1ccc2nc(SCc3nc4ccccc4c(=O)[nH]3)[nH]c2c1 | – | -97.8 | ? | 20.6µM | – | –
S=C(SSC(=S)N1CCOCC1)N1CCOCC1 | · | – | 0.0461µM | 0.0259µM | 0.708µM | 0.562µM
Cc1c2cnn(CC(=O)NCc3ccc(F)cc3)c(=O)c2c(C)n1Cc1cccc(Cl)c1 | – | · | 4.1µM | 4.1µM | – | –

Assay outcomes (PubChem)
